# Screening results deposited in PubChem BioAssay by National Center for Advancing Translational Sciences (NCATS).
# LMNA splice mod: qHTS Assay for Modulators of Lamin A Splicing | 0.01% of 200,000 active | Potency, µM (top dose mostly 46.1 µM), for inactives: at the top dose ratio change, negative = inhibition, usual class: inhibitors | HeLa LMNA splicing GFP/RFP minigene ratio, 48 h; active = well fitted inhibition curve with a large enough effect in the signal ratio, with a control signal flat, not every such curve was filed as active; inconclusive = small, poorly fitted or top-dose-only effect, or effect the other way, or a change in a side signal; the % refers to the signal ratio; also: % is scaled to controls: 0 for no effect and ±100 for the full control effect
#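 S3 HeLa cells stably expressing lamin A-EGFP splicing minigene plus DsRed2, 600 cells/well, 48 h compound exposure at 37C. Laser-scanning cytometry; analysed as GFP (500-530 nm)/RFP (575-640 nm) total intensity ratio; 0.5% DMSO vehicle.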
# HPGD inh: qHTS Assay for Inhibitors of HPGD (15-Hydroxyprostaglandin Dehydrogenase); 4.3% of 150,000 active; purified HPGD, NADH fluorescence kinetic, PGE2 substrate; 15-hydroxyprostaglandin dehydrogenase [NAD(+)] (Homo sapiens), P15428; Potency, µM, inactives show at the top dose activity change, negative = inhibition, hits mostly inhibitors; active = well fitted inhibition curve with a large enough effect, not every such curve was filed as active; inconclusive = small, poorly fitted or top-dose-only effect, or another doubt; inactive = no such curve, though single readings can be large or run the other way; also: % is scaled to controls: 0 for no effect and ±100 for the full control effect
# Target sequence (P15428 whole entry, looked up): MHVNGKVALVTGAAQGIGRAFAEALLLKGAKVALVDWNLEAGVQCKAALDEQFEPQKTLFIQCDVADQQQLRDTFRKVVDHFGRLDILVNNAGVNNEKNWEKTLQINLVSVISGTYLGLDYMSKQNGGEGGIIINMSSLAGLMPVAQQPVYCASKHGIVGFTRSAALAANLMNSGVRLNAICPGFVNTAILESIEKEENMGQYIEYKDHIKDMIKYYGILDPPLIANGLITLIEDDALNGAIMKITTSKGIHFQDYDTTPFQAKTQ
#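 NADH formation kinetics: reaction with 30 uM PGE2 and 1 mM NAD+ (final), 20 nM enzyme, Tris-HCl pH 8 with Tween 20, after 15 min compound preincubation at room temperature. Fluorescence change, last versus first of five reads.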
# HTT cytoprotect: qHTS Multiplex Assay to Identify Dual Action Probes in a Cell Model of Huntington: Cytoprotection (ATP) | Potency, µM (titrated, usually from 56.4 µM), without a hit: cytoprotection (ATP increase), actives largely listed as activators | 0.14% of 230,000 active | PC12 HTT-Q103 induced, cytoprotection, ATP luminescence, 40 h; also: % of control where 0% means no effect; nearly all actives have a fitted effect of over 45% in size
#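 Readout: ATPlite luminescence (ATP level). Model: stable PC12, inducible Htt exon1 Q103-GFP. Inducer: tebufenozide, 100 nM final. Compounds: dose series. No G418 in medium.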
# KinaseGlo FLuc: Counterscreen for Luciferase (Kinase-Glo TM) Inhibition; Potency, µM (series often up to 38.3 µM), inactives show at the highest dose activity change, negative = inhibition, most hits filed as inhibitors; Luciferin 4-monooxygenase (Photuris pensylvanica), Q27757; Kinase-Glo luciferase, ATP luminescence, 8 min; 0.28% of 200,000 active; also: % is scaled to controls: 0 for no effect and ±100 for the full control effect; nearly all actives have a fitted effect of over 60% in size
#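 Substrate mix (final 50 mM imidazole pH 7.2, 50 mM KCl, 7 mM MgCl2, 10 uM ATP, 0.01% Tween 20, 0.05% BSA) plus pin-tool compound, then Kinase-Glo detection mix; 8 min ambient, luminescence read.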
# HttQ103 aggreg: qHTS Multiplex Assay to Identify Dual Action Probes in a Cell Model of Huntington: Aggregate Formation (GFP). PC12 HttQ103-GFP aggregates, Acumen cytometry, 40 h. Potency, µM (highest dose often 46.1 µM), without a hit: at the highest dose activity change, negative = inhibition, hits mostly inhibitors. 1.1% of 220,000 active. AID 1688, 2009; also: % is scaled to controls: 0 for no effect and ±100 for the full control effect; nearly all actives have a fitted effect of over 60% in size
#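 Aggregates are detected as GFP objects 1–25 µm with signal 6 STDEV over background in lysates of induced PC12 cells. These carry Huntingtin exon 1 with 103 glutamines fused to GFP under an ecdysone promoter; compounds titrated.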
# ALDH1A1 inh: qHTS Assay for Inhibitors of Aldehyde Dehydrogenase 1 (ALDH1A1). Aldehyde dehydrogenase 1A1 (Homo sapiens), P00352. Purified ALDH1A1, NADH fluorescence, propionaldehyde substrate. Potency, µM (highest dose often 75.3 µM), for inactives: at the top dose activity, negative = inhibition, actives largely listed as inhibitors. 7.3% of 220,000 active; active = well fitted inhibition curve with a large enough effect, not every such curve was filed as active; inconclusive = small, poorly fitted or top-dose-only effect, or another doubt; inactive = no such curve, though single readings can be large or run the other way;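 also: plate controls were no enzyme wells and a reference inhibitor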
# An asterisk follows results filed as active; ? = inconclusive; nt = no result shown; [ ] = remark or other dose. Shown are actives, neighbours in structure and some others; about 9% of the full set was active somewhere. Unless noted, calls follow the shape of the dose curve; as a rule, active = well fitted curve in the direction sought with a large enough effect; inconclusive = small, poorly fitted or top-dose-only effect, or another doubt; inactive = no such curve, though single readings can be large; an effect the other way counts as inactive or inconclusive. Potency is read from the fitted curve at half-maximal effect.
SMILES,LMNA splice mod,HPGD inh,HTT cytoprotect,KinaseGlo FLuc,HttQ103 aggreg,ALDH1A1 inh
CC1CCCN(C(C(=O)NC2CCCCC2)c2cc3c(cc2[N+](=O)[O-])OCO3)C1 (stereo not given),-3.8%,31.6µM*,-10.3%[10 µM],-2.5%,9.3%,3.1%
Cc1ccc(CS(=O)(=O)Cc2ccc(C(=O)NCc3cccnc3)o2)cc1,-1.8%[0.0737 µM],-11.2%,-21.7%,1.1%,-2.9%,9.9%
Cc1occc1C(=O)Nc1ccc(S(N)(=O)=O)cc1,nt,nt,10.3%[10 µM],-16.2%,-3.6%[9.22 µM],?
Nn1c(SCc2cc([N+](=O)[O-])cc3c2OCOC3)nnc1-c1ccccn1,nt,nt,3.0%[10 µM],nt,2.8%[9.22 µM],-0.7%
O=C(NCc1cccs1)C1CCC(=O)N1C1CCCCC1 (stereo not given),13.0%[0.0737 µM],-5.8%,0.1%,-1.9%,4.5%,-0.8%
CCn1c(Cc2cccn2C)nnc1SCC(=O)c1ccc(C)cc1,2.8%,?,26.7%[10 µM],0.4%,1.2%[9.22 µM],10µM*
N#CCCN1CCN(C2=NC(=O)C(=C3CCCCC3)S2)CC1,?,?,0.3%[10 µM],-8.9%,4.6%,1.26µM*
CC(C)(C)SCCNC(=O)c1ccc(Cl)c([N+](=O)[O-])c1,-4.7%,28.2µM*,-8.2%[10 µM],-4.8%,0.2%,?
CCc1ccc(-n2nnnc2SCC(=O)NNC(=O)c2ccco2)cc1,8.3%[0.0737 µM],-9.5%,3.3%,3.2%,10.8%,-13.9%
Cc1nn(C(C)C(=O)NCC2CCCO2)c(=O)c2cc3occc3n12 (stereo not given),4.1%,-15.2%,-8.4%,-4.2%,28.6%,?
Cc1cccc(OCC(=O)Nc2cccc(O)c2)c1,12.5%,3.1%,10.8%[1.9 µM],-2.5%,4.5%,9.3%
CS(=O)(=O)N1CCc2cc(-c3csc(NCC4CCCO4)n3)ccc21 (stereo not given),-2.2%,39.8µM*,-21.6%[10 µM],1.1%,4.1%,14.1µM*
CCCNS(=O)(=O)c1ccc(CCC(=O)NCc2ccco2)cc1,6.3%,-12.8%,13.6%,2.9%,13.8%,2.24µM*
CSC(=S)N/N=C/c1ccc(Br)cc1,?,nt,3.1%[10 µM],1.5%,-1.8%,-12.8%
O=C1/C(=C/c2cccnc2)Oc2cc(OS(=O)(=O)c3ccc(F)cc3)ccc21,-8.2%,15.8µM*,3.9%[10 µM],-1.8%,?,8.91µM*
O=C(O)c1ccc(C(=O)Nc2cccc(NC(=O)C3CCCO3)c2)cc1 (stereo not given),6.3%,22.4µM*,4.8%[10 µM],-2.5%,-9.6%,9.0%
CC1CCCCN1S(=O)(=O)c1cnc(Cl)c(Br)c1 (stereo not given),13.1%,-21.7%,nt,-3.6%,?,2.51µM*
Cc1noc(C)c1COc1cccc(C(=O)OC(C)C(=O)Nc2c(C)n(C)n(-c3ccccc3)c2=O)c1 (stereo not given),nt,nt,-31.9%,nt,-0.3%,?
O=C(CCSCc1cccc(Cl)c1)NC1CCCC1,-6.3%,14.1µM*,-27.0%[10 µM],-0.7%,-12.7%,11.8%
CC(C)Cn1c(N)c(C(=O)COC(=O)c2c(F)cccc2F)c(=O)n(C)c1=O,?,nt,-3.0%[10 µM],4.5%,16.2%,11.2µM*
CCc1nnc(SCc2ccc(CSc3nnc(CC)n3N)cc2)n1N,13.5%,-6.1%,6.9%,2.5%,-2.9%,-1.0%
O=C(Nc1cccc(F)c1)c1ccc(Br)o1,-6.0%,-25.4%,-15.5%,-8.4%[39.9 µM],?,-0.4%
CCN1C(=O)c2ccccc2Sc2ccc(NC(=O)COc3ccc(Cl)cc3)cc21,-27.5%[46 µM],nt,nt,nt,nt,nt
CCOC(=O)c1ccc(NS(=O)(=O)c2ccc(Cl)nc2)cc1,?,nt,-2.6%,4.7%,0.8%,-7.8%
COc1ccccc1/C=C1/SC(=O)N(CCC(=O)Nc2ccc(S(=O)(=O)Nc3nccs3)cc2)C1=O,8.8%,-16.7%,2.6%[10 µM],-3.6%,13.1%,25.1µM*
Cc1occc1C(=O)Nc1ccc(S(=O)(=O)N2CCCC2)cc1,?,-12.2%,-20.9%[0.074 µM],-5.0%,3.98µM*,?
